Data on nine compounds can be found in PubChem BioAssay (NCI).

Experiment in all cases: NCI-60 one-dose screen, 48 h (100 = growth as untreated, 0 = no growth, -100 = all killed)
What all share (details): 10 µM unless noted

The test system of experiment [1] is K-562 leukemia.
Experiment [2] has as its system MALME-3M melanoma.
For experiment [3], the system named is MDA-MB-231 breast.
The test system of experiment [4] is SF-268 CNS.
Experiment [5] deals with SF-295 CNS.
Experiment [6] relates to SF-539 CNS.
For experiment [7], the system named is UACC-257 melanoma.
The subject of experiment [8] is HCT-15 colon.
For experiment [9], the system named is HT29 colon.
Experiment [10] deals with SNB-75 CNS.
For experiment [11], the system named is SNB-19 CNS.
Experiment [12] deals with U251 CNS.
Experiment [13] deals with PC-3 prostate.
In experiment [14] the test system is UACC-62 melanoma.
Experiment [15] concerns LOX IMVI melanoma.
For experiment [16], the system named is SK-MEL-28 melanoma.
Experiment [17] concerns SK-MEL-2 melanoma.
Experiment [18] deals with RXF 393 renal.
Experiment [19] concerns M14 melanoma.
The subject of experiment [20] is SK-MEL-5 melanoma.

The panel holds about 83,000 compounds, 20% with a hit somewhere; the sample as a whole holds those more often.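 Compound tested at a single concentration for 48 hours in 96-well plates; a percent growth value below 10 was scored as active.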 Values without a mark were called inactive. The source made the active and inactive calls.

Regarding `CCCCCCCC/C=C\CCCCCCCCOc1ccccc1CC(=O)NCC[N+]1(C)CCCC1`, the growth in experiment [1] is 41.7%; in experiment [2], 88.3%; in experiment [3], 83.9%; in experiment [4] it was 69.1%; in experiment [5], 98.2%; in experiment [6], 99%. Also, the growth in [7] was 88.4%; in [8], 104%; in experiment [9], 18%; in [10], 79%; in experiment [11], 60.4%; in [12], 47.6%. Moreover, the growth in experiment [13] is 17.5%; in [14], 67.1%; in experiment [15], 72%; in experiment [16], 96.7%; in experiment [17], 106%.

For `COc1ccc(/C=N\Nc2ccc([N+](=O)[O-])cn2)cc1OC`, the growth in experiment [1] was 93.7%; in experiment [3] it was -0.447% (active); in experiment [18], 51.6%; in experiment [4], 73.3%; in [5], 35.4%; in experiment [6], 32.1%. The growth in experiment [7] is 67.6%; in [19], 110%; in experiment [8] it was 95.8%; in experiment [10], -0.426% (active); in [11] it was 39.7%; in [12], -18.5% (active). Moreover, the growth in experiment [20] was 85.5%; in experiment [14], 81.7%; in experiment [15] it was 68.7%; in experiment [16] it was 79.5%.

For the compound `COc1cc(/C=C2\COc3ccc(O)cc3C2=O)cc(OC)c1`, the growth in experiment [1] was 5.63% (active); in [2] it was 70.3%; in experiment [3], 77%; in experiment [4], 85.2%; in [5], 93.4%; in experiment [6] it was 80.7%. For the same compound, the growth in experiment [7] was 82.1%; in [9], 12%; in [10], 87%; in experiment [11], 50.5%; in experiment [12] it was 30.1%; in experiment [13], 53.8%. For the same compound, the growth was 62.6% in [14], -65.5% (active) in experiment [15], 94.4% in experiment [16] and 101% in experiment [17].

`CCC(C)(C)C(=O)O[C@H]1C[C@@H](C)C=C2C=C[C@H](C)[C@H](CC[C@@H]3C[C@@H](O)CC(=O)O3)[C@H]21`: the growth in experiment [1] is 63.3%; in experiment [2], 94.1%; in [18], 36.1%; in experiment [4], 33.2%; in [5], 11.7%; in experiment [6], 90.7%. The growth was 86.7% in experiment [7]; 59.3% in [19]; 54.7% in experiment [8]; 76.9% in [9]; 13.7% in experiment [10]; 4.81% (active) in experiment [12]. Moreover, the growth in experiment [13] is 33.9%; in [15] it was -16.2% (active); in experiment [16], 62.3%; in [17] it was 26.3%.

For the compound `O=c1[nH]c(=O)n(C2CC(O)C(CO)O2)cc1C(F)(F)F` (configuration not stated), the growth in [1] was 62.4%; in [2] it was 51.4%; in experiment [3] it was 102%; in experiment [4], 30.7%; in experiment [5], 6.84% (active); in experiment [6] it was 8.46% (active). The growth in [19] is 15.8%; in [8], 73.9%; in [9], 68.7%; in experiment [10] it was 57.6%; in experiment [11], 55.6%; in experiment [12] it was 42%. Moreover, the growth in [13] was 74.8%; in experiment [20], 29.8%; in [14], 29.6%; in experiment [15], 18.3%; in experiment [16], 75.2%; in [17], -17.8% (active).

As to `CCCCCCCCCCCCCCCCN=C(CC(=O)O)C(=O)O`, the growth in experiment [1] is 80.6%; in experiment [2], 111%; in [18], 101%; in experiment [4], 103%; in experiment [5], 103%; in [6], 125%. Further, the growth in experiment [7] was 114%; in experiment [19] it was 95.8%; in [8], 102%; in experiment [9], 82.1%; in [10], 91.6%; in [12] it was 101%. Besides, the growth in [13] is 91.9%; in [20], 113%; in [15], 90.5%; in experiment [16] it was 103%; in experiment [17] it was 92.8%.

For `Oc1ccccc1C=Nc1ccccc1N=Cc1ccccc1O.[Cu+2]`, the growth in experiment [1] is 36.7%; in [3], 63.5%; in experiment [18], 104%; in experiment [4], 75.2%; in experiment [5] it was 68.6%; in experiment [6], 76%. In addition, the growth is 45.4% in experiment [7]; 65.2% in experiment [19]; 56.5% in experiment [8]; 47.9% in experiment [10]; 91.7% in experiment [11]; 61.8% in [12]. Also, the growth is 24.1% in [20], 43.9% in experiment [14], 47.6% in experiment [15] and 85.1% in [16].

`CC(=O)Nc1ccc2c(c1)Cc1c(F)c(F)c(F)c(F)c1-2`: the growth in experiment [1] is 104%; in experiment [2], 113%; in experiment [3], 75.1%; in experiment [4], 91.9%; in experiment [5], 90.5%; in [6], 87.7%. For the same compound, the growth was 114% in experiment [19]; 83.4% in [8]; 97.1% in experiment [9]; 44% in [10]; 90.3% in [11]; 78.8% in experiment [12]. For the same compound, the growth in [13] was 81.9%; in [20] it was 84.7%; in experiment [14] it was 77.4%; in experiment [15] it was 80.3%; in experiment [16], 102%; in [17] it was -27.7% (active).

Take `Nc1nc(Cl)c2[nH]cnc2n1`: the growth in experiment [1] is 118%; in experiment [2], 94.4%; in [3], 111%; in experiment [4] it was 101%; in experiment [5] it was 93.7%; in experiment [6], 97.4%. Also, the growth in [19] is 97.7%; in [8] it was 103%; in experiment [9], 110%; in experiment [10], 79.6%; in experiment [11], 92.9%; in [12], 97.6%. Further, the growth in [13] is 122%; in experiment [20], 105%; in experiment [14], 100%; in [15], 105%; in experiment [16], 113%; in experiment [17], 85.4%.
